Laboratory results from PubChem BioAssay (NCATS).
Unmarked numbers belong to inactive results. Inconclusive results are not listed. Where a call stands in place of a potency, no number is given. Active and inactive are the calls of the source. The call rests on the fitted dose curve; in most records, active means well fitted curve in the direction sought with a large enough effect; inconclusive means small, poorly fitted or top-dose-only effect, or another doubt; inactive means no such curve, though single readings can be large; an effect the other way counts as inactive or inconclusive.

Experiments:
[1] = HEK-293 Cancer Cell Toxicity qHTS against the NCATS CANVASS Library (AID 1347355); further: nearly all actives have a fitted effect of over 65% in size; further: potency means the concentration at half of the fitted maximal effect
How it was run: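 1000 cells/well, 4 h pre-incubation 37 °C/5% CO2; 11-pnt titration; 72 h; CellTiter-Glo 15 min RT, luminescence.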

[2] = HPAF-II 24hr Apoptosis Induction qHTS against the NCATS CANVASS Library (AID 1347356)
How it was run: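 500 HPAF-II cells/well; compounds in 11-pnt qHTS; 24 h, 37 C/5% CO2; Caspase-Glo 3/7 added, 15 min RT dark; luminescence read. Doxorubicin control.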

[3] = HEK293 18hr Apoptosis Induction qHTS against the NCATS CANVASS Library (AID 1347357)
How it was run: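 HEK293 cells (500 per well, DMEM with 10% FBS) were treated with natural products, incubated 18 hours at 37 degrees C, then caspase-3/7 activity was read by Caspase-Glo luminescence after 15 min at room temperature.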

[4] = HPAF-II 12hr Apoptosis Induction qHTS against the NCATS CANVASS Library (AID 1347358)
How it was run: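 Caspase-Glo 3/7 luminescence (DEVD substrate) reports caspase activity in HPAF-II cells after 12 h compound treatment at 37 degrees C. Compounds were tested in an 11-point series. Doxorubicin served as control.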

[5] = HPAF-II 18hr Apoptosis Induction qHTS against the NCATS CANVASS Library (AID 1347360)
How it was run: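 HPAF-II cells (500/well, DMEM + 10% FBS) were exposed to compounds for 18 hours at 37 degrees C. Caspase-3/7 activity was then read by Caspase-Glo 3/7 luminescence after 15 min at room temperature.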

[6] = HEK293 12hr Apoptosis Induction qHTS against the NCATS CANVASS Library (AID 1347361)
How it was run: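 Read-out: Caspase-Glo 3/7 luminescence (DEVD substrate), 15 min RT. Preceded by 12 h compound exposure of HEK293, 500 cells/well, 11-pt qHTS titration; doxorubicin titration as control.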

[7] = qHTS for ATAD5 Agonist screened against the NCATS CANVASS Library (AID 1347367);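 further: luciferase reporter driven by ATAD5 which rises upon DNA damage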
How it was run: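 HEK293T cells stably carrying an ATAD5-controlled luciferase reporter (2000 cells/well) attached for 5 hr, then received compounds in an 11-point series for 16hr at 37C. Luminescence was read after a 30 min room-temperature reagent step.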

[8] = MCF7 Cancer Cell Toxicity qHTS against the NCATS CANVASS Library (AID 1347369)
How it was run: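 MCF7, 500 cells/well; cpds 11-pt qHTS; 72 hr, 37C/5% CO2; CellTiterGlo ATP luminescence.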

[9] = 10-beta competent E. coli microbial cell viability qHTS against the NCATS CANVASS Library (AID 1347376); further: series mostly up to about 46 µM
How it was run: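 Luminescence from BacTiter-Glo ATP detection served as the viability read-out; bacteria (0.2 OD) had been incubated overnight at 37C with pin-transferred compounds at 11 concentrations.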

[10] = qHTS for H2AX Agonists against the NCATS CANVASS Library (AID 1347378); further: potency means the concentration at half of the fitted maximal effect
How it was run: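 CHO-K1 cells were plated overnight at 37C, then exposed to compounds (concentration series, 0.76% DMSO final) for 3 hr at 37C. Lysates received Eu-cryptate anti-pH2AX (S139) and d2 anti-H2AX antibodies; after 24 hr at room temperature, TR-FRET 665/620 nm ratio was read.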

[11] = Inflammasome Signaling qHTS Counterscreen: IL-1-beta AlphaLISA counterscreen against the NCATS CANVASS Library (AID 1347381);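 further: cell-free check with purified IL-1β in medium and no THP-1 cells; series mostly up to about 57 µM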
How it was run: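 Here, no cellular stimulation occurs; compounds in an 11-point series meet 4 pg purified IL-1-beta directly. Bead-based AlphaLISA detection follows (1 h acceptor/antibody, then 30 min donor, dark, room temperature), with excitation at 680 nm.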

[12] = qHTS for Activators of p53 Stress Response Pathway screened against the NCATS CANVASS Library (AID 1347388); further: potency means the concentration at half of the fitted maximal effect
How it was run: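 p53RE-bla HCT-116 cells (4000/well) were plated 5 h at 37C, exposed to compounds for 16 h at 37C over an 11-point concentration series, then loaded with CCF4 for 2 h at room temperature; 460/530 nm emission ratio read.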

[13] = qHTS assay for small molecule disruptors of mitochondrial membrane potential screened against the NCATS CANVASS Library (AID 1347389); further: nearly all actives have a fitted effect of over 60% in size; further: potency means the concentration at half of the fitted maximal effect
How it was run: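 Red/green fluorescence ratio read-out: J-aggregates ex 540/em 590 nm, monomers ex 490/em 535 nm. HepG2, 1 hr compound treatment, then 30 min Mito-MPS dye at 37C. 11-pt qHTS concentration series.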

[14] = Secretion counterscreen for inhibitors of the SERCaMP assay screened against the NCATS CANVASS Library (AID 1347390);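 further: light from luciferase secreted into medium read as a measure of general secretion; series mostly up to about 77 µM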
How it was run: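 SH-SY5Y cells expressing constitutively secreted GLuc, 1000 cells/well, attached 4 h at 37C, then exposed to compounds (0.001 - 77 uM, 11-pnt series) for 20 h. Coelenterazine added; luminescence read to flag secretory-pathway interferers.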

[15] = G06 Cancer Cell Toxicity qHTS against the NCATS CANVASS Library (AID 1347368); further: nearly all actives have a fitted effect of over 60% in size; further: potency means the concentration at half of the fitted maximal effect
How it was run: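 ATP luminescence (CellTiterGlo) readout of cytotoxicity. Canine G06 glioma cells, 500/well, 72 hr incubation at 37C with compounds; bortezomib titration served as control.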

[16] = qHTS for ATAD5 Antagonist screened against the NCATS CANVASS Library (AID 1347370); further: nearly all actives have a fitted effect of over 65% in size; further: potency means the concentration at half of the fitted maximal effect
How it was run: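 HEK293T-ATAD5 luc reporter, 2000 cells/well; 5hr attach; cpd + 10 uM 5-FUrd; 16hr 37C, 5% CO2. Readouts: CellTiter-Fluor fluorescence (1hr), then Amplite luciferase luminescence (30min RT).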

[17] = Viability qHTS for inhibitors of the SERCaMP assay screened against the NCATS CANVASS Library (AID 1347400); further: series mostly up to about 92 µM; nearly all actives have a fitted effect of over 70% in size
How it was run: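 CellTiter-Glo luminescence readout after 48 h compound exposure (11-pnt qHTS series) of SH-SY5Y-GLuc SERCaMP MJH297 cells seeded at 1000 cells/well; bortezomib positive control.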

[18] = Redox Reaction Profiling qHTS: Assay Interference Panel against the NCATS CANVASS Library (AID 1347401)
How it was run: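 Quantitative HTS over an 11-point series was run in HEPES pH 7.3 with 50 mM NaCl, 200 uM DTT and 5 uM resazurin. Initial and 15-min resorufin fluorescence readings were taken.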

[19] = KB-3-1 Cancer Cell Toxicity qHTS against the NCATS CANVASS Library (AID 1347366); further: nearly all actives have a fitted effect of over 75% in size; further: potency means the concentration at half of the fitted maximal effect
How it was run: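 KB-3-1 cells (500 cells/well) in DMEM + 10% FBS were treated with compounds for 72 hr at 37C, 5% CO2. Viability was read as CellTiter-Glo luminescence after 10 minutes at room temperature.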

[20] = biological target: Nuclear receptor subfamily 1 group I member 3 (Homo sapiens) (UniProt Q14994); assay: qHTS for Constitutive Androstane Receptor (CAR) Agonist screened against the NCATS CANVASS Library (AID 1347373);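 further: every well also contained 1.5 µM PK11195 alongside the test compound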; further: potency means the concentration at half of the fitted maximal effect
Nuclear receptor subfamily 1 group I member 3 (Homo sapiens), sequence (Q14994 whole entry, looked up): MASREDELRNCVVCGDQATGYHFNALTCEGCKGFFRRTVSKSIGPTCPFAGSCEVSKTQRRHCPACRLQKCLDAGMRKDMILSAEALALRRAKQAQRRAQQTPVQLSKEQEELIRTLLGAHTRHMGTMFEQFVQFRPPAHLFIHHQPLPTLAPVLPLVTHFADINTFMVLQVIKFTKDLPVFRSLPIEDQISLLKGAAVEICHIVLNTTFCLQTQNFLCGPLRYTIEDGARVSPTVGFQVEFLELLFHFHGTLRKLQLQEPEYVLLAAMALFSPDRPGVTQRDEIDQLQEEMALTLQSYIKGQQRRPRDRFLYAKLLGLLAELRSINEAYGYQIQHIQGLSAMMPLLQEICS
How it was run: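 Luciferase read-out (ONE-Glo, 30 min RT) of CYP2B6-2.2kb promoter activity in double-stable HepG2-hCAR cells after 24hr compound exposure with 1.5uM PK11195 present; viability measured first by CellTiter-Fluor.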

| Structure (SMILES) | Potency [1] | outcome [2] | Potency [3] | Potency [4] | Potency [5] | outcome [6] | Potency [7] | Potency [8] | outcome [9] | Potency [10] | outcome [11] | Potency [12] | Potency [13] | Potency [14] | Potency [15] | Potency [16] | Potency [17] | Potency [18] | Potency [19] | Potency [20] |
| --- | --- | --- | --- | --- | --- | --- | --- | --- | --- | --- | --- | --- | --- | --- | --- | --- | --- | --- | --- | --- |
| C=C[C@@]1(C)CC[C@@H]([C@H](C)C(=O)/C=C/C(C)(C)O)O1 | 26.4 µM (active) | inactive | inactive | inactive | inactive | inactive | inactive | inactive | inactive | inactive | inactive | inactive | inactive | inactive | – | – | – | – | – | – |
| COc1ccc2[nH]c3c(c2c1)CCN1C[C@H]2C[C@@H](OC(=O)c4cc(OC)c(OC)c(OC)c4)[C@H](OC)[C@@H](OC)[C@H]2C[C@H]31 | 20.9 µM (active) | inactive | inactive | inactive | inactive | inactive | inactive | – | inactive | inactive | inactive | inactive | – | – | 1.48 µM (active) | 6.6 µM (active) | inactive | inactive | – | – |
| CO[C@H]1[C@@H](OC(=O)/C(C)=C\[C@@H]2O[C@@H]2[C@H]2O[C@H]2C)[C@H](O)[C@H](OCC23C[C@@H]4[C@H](C)CC[C@H]4C4(C=O)CC2C=C(C(C)C)C34C(=O)O)O[C@@H]1C (some centres not stated) | inactive | inactive | inactive | inactive | inactive | inactive | inactive | inactive | inactive | inactive | inactive | inactive | inactive | inactive | inactive | inactive | inactive | inactive | inactive | inactive |
| C=C1CC[C@@H](Br)C(C)(C)[C@]12CC=C(C)C(=O)C2 | inactive | inactive | inactive | inactive | inactive | inactive | inactive | inactive | inactive | inactive | inactive | inactive | – | inactive | inactive | inactive | inactive | inactive | inactive | – |
| Cc1occ2c1C(=O)c1c(cc(O)c(O)c1O)C2=O | – | inactive | inactive | inactive | inactive | inactive | inactive | inactive | – | 24.4 µM (active) | inactive | 11.7 µM (active) | 7.41 µM (active) | inactive | – | inactive | inactive | inactive | inactive | inactive |
| C=C1CC[C@@H](O[C@H]2C[C@@](O)([C@H](C)NC(=O)c3[nH]c(C)c(Cl)c3Cl)[C@H](O)[C@@H](C)O2)[C@@H]2C=C[C@H](C)C(/C(O)=C3/C(=O)[C@H](C(C)C)N([C@@H]4O[C@H](C)[C@H](OC(N)=O)[C@H](OC(C)=O)[C@@H]4OC)C3=O)[C@@H]12 (some centres not stated) | inactive | inactive | inactive | inactive | inactive | inactive | inactive | inactive | inactive | inactive | inactive | – | 16.6 µM (active) | inactive | – | inactive | inactive | – | inactive | inactive |
| CC[C@H]1[C@H](C)[C@H](c2cc(OC)c(OC)cc2OC)[C@@H](C)[C@H](c2cc(OC)c(OC)cc2OC)[C@@]12C=C(OC)C(=O)C=C2OC | 18.7 µM (active) | inactive | – | inactive | inactive | – | inactive | inactive | inactive | inactive | inactive | inactive | – | inactive | 23.5 µM (active) | – | – | inactive | – | inactive |
| C[C@]12CC[C@]3(C1)[C@H](CC2=O)C[C@@H](OC(=O)c1ccccc1)[C@H]1[C@](C)(C(=O)O)CCC[C@@]13C | 13.2 µM (active) | inactive | inactive | inactive | inactive | inactive | inactive | inactive | inactive | inactive | inactive | inactive | inactive | – | – | inactive | – | inactive | 18.7 µM (active) | inactive |
| C/C(=C\CC[C@@H](C)[C@H]1CC[C@]2(C)C3=CCC4C(C)(C)[C@@H](O)C[C@@H](O)[C@]4(C)C3[C@H](O)C[C@@]12C)CO (some centres not stated) | – | inactive | inactive | inactive | inactive | inactive | inactive | inactive | inactive | inactive | inactive | inactive | inactive | inactive | inactive | inactive | inactive | inactive | inactive | inactive |
| O=c1cc(-c2ccc(O)c(O)c2)oc2cc(O[C@@H]3O[C@H](CO)[C@@H](O)[C@H](O)[C@H]3O)cc(O)c12 | – | inactive | inactive | inactive | inactive | inactive | inactive | inactive | inactive | inactive | inactive | inactive | 8.31 µM (active) | inactive | – | inactive | inactive | inactive | – | inactive |
| CC(C)=CC[C@H]1C[C@@]2(CC=C(C)C)C(=O)[C@](CC=C(C)C)(C(=O)C(C(=O)c3ccccc3)=C2O)C1(C)C | 23.5 µM (active) | inactive | inactive | inactive | inactive | inactive | inactive | inactive | inactive | inactive | inactive | inactive | 7.41 µM (active) | inactive | 20.9 µM (active) | – | inactive | inactive | – | inactive |
| O=C1CC2OCC=C3CN4C5CC3C2[C@@H]2N1c1ccccc1[C@]52C[C@@H]4C1=C[C@H]2C3CC4N(CC[C@@]45c4ccccc4N(C1=O)[C@@H]25)C/C3=C/CO (some centres not stated) | 16.6 µM (active) | inactive | inactive | inactive | inactive | inactive | inactive | inactive | inactive | inactive | inactive | – | inactive | inactive | 23.5 µM (active) | – | – | inactive | – | 11.7 µM (active) |
